Assay outcomes deposited in PubChem by National Center for Advancing Translational Sciences (NCATS).
Rab9 prom act: qHTS Assay for Rab9 Promoter Activators | Huh7 Rab9 promoter-luciferase reporter, luminescence, 24 h | Potency, µM (series often up to 9.22 µM), for the others: at the top dose activation, negative = inhibition, usual class: activators | actives 2.8% (n = 320,000); further: % of control where 0% means no effect; nearly all actives have a fitted effect of over 60% in size
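Luminescence read-out: Huh7 cells stably expressing Rab9-luciferase, treated 24 h with compound at 37 °C, then lysed with luciferase reagent for 10 min at ambient before reading.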
Luc counter: Counterscreen for Luciferase (Kinase-Glo TM) Inhibition; Luciferin 4-monooxygenase (Photuris pensylvanica), Q27757; Kinase-Glo luciferase, ATP luminescence, 8 min; Potency, µM (titrated, usually from 38.3 µM), for inactives: at the highest dose activity change, negative = inhibition, most hits filed as inhibitors; actives 0.28% (n = 200,000); further: on the % scale 0 is the no-effect control and ±100 the full control effect; nearly all actives have a fitted effect of over 60% in size
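Kinase-Glo luciferase light output from ATP and luciferin was measured with 10 uM ATP, within the enzyme's linear range. Buffer: 50 mM imidazole pH 7.2, 50 mM KCl, 7 mM MgCl2, 0.01% Tween 20, 0.05% BSA; luminescence read after 8 min at ambient temperature.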
NPC1 promoter act: qHTS Assay for NPC1 Promoter Activators; Huh7 NPC1 promoter luciferase reporter, 24 h; Potency, µM (top dose mostly 9.22 µM), for inactives: top-dose activation, most hits filed as activators; actives 2.4% (n = 320,000); further: % of control where 0% means no effect; nearly all actives have a fitted effect of over 60% in size
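Stable NPC1-promoter luciferase Huh7 line; cpd (DMSO) 24 h, 37 °C, 5% CO2; Amplite luciferase reagent 10 min RT; luminescence readout. qHTS format.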
FLuc modulator: qHTS profiling assay for firefly luciferase inhibitor/activator using purifed enzyme and Km concentrations of substrates (counterscreen for miR-21 project). Luciferin 4-monooxygenase (Photinus pyralis), P08659. AID 588342, 2011. actives 6.9% (n = 360,000). purified FLuc, Km substrates, luminescence inhibition. Potency, µM (titrated, usually from 57.5 µM), for the others: at the top dose activity change, negative = inhibition, usual class: inhibitors;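 further: plate controls were vehicle for no effect and reference inhibitor for full effect; nearly all actives have a fitted effect of over 55% in size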
Target sequence (P08659 whole entry, looked up): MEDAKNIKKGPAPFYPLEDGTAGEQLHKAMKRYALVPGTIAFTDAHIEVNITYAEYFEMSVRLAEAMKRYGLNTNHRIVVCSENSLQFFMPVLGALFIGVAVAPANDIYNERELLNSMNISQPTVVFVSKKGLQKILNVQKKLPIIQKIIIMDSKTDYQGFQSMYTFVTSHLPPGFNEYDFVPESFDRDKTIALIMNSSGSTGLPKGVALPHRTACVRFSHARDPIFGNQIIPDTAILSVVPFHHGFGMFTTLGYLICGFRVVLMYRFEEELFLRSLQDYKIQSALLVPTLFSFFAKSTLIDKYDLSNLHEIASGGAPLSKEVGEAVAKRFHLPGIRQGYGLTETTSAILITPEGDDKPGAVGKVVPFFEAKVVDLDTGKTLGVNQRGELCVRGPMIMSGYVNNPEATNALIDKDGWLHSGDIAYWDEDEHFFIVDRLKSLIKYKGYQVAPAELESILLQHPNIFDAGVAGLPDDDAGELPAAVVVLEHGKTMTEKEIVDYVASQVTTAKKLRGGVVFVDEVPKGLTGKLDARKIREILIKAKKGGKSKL
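Purified P. pyralis luciferase (10nM final) with 10uM D-luciferin and 10uM ATP (Km levels) in 50mM Tris acetate pH 7.5, 10mM Mg acetate, 0.01% Tween-20, 0.05% BSA; qHTS 6-point titration, ~60 µM downward; luminescence read.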
SMN2 splice enh: qHTS Assay for Enhancers of SMN2 Splice Variant Expression. HEK293 SMN2-luciferase splicing reporter, luminescence, 30-36 h. Potency, µM (doses to about 46.1 µM), inactives show top-dose activity change, positive = activation, actives largely listed as activators. actives 2.8% (n = 210,000). AID 1458, 2008; further: % of control where 0% means no effect; nearly all actives have a fitted effect of over 55% in size
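HEK293 cells carry an SMN2 […]–luciferase reporter in which exon 7 inclusion puts luciferase in frame. Cells were plated 10-12 h before compound addition, then incubated 30-36 h at 37C. ONE-Glo luminescence was read; sodium butyrate at 4.5 mM final served as control.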
ELG1 genotoxic: qHTS screen for small molecules that induce genotoxicity in human embryonic kidney (HEK293T) cells expressing luciferase-tagged ELG1; HEK293T ELG1-luciferase reporter, luminescence, 16 h; Potency, µM (highest dose often 46 µM), for inactives: at the highest dose activity change, positive = activation, usual class: activators; actives 1.3% (n = 330,000); AID 504466, 2011; further: % of control where 0% means no effect; nearly all actives have a fitted effect of over 60% in size
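Genotoxicity was scored as increased ELG1-luciferase reporter signal, measured by ONE-Glo luminescence (30 min, room temperature). Compound or vehicle exposure of the HEK293T reporter cells lasted 16 hr at 37°C.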
* = called active by the depositor; [ ] = dose if it differs, or a comment. Most compounds without a hit are left out; they make up all but 7.5% or so of the library. The call rests on the fitted dose curve; in most records, active means well fitted curve in the direction sought with a large enough effect; inconclusive means small, poorly fitted or top-dose-only effect, or another doubt; inactive means no such curve, though single readings can be large; an effect the other way counts as inactive or inconclusive. Potency means the concentration at half of the fitted maximal effect.

Results for CCSc1nnc(NC(=O)c2ccccn2)s1 ?
Rab9 prom act: inconclusive; Luc counter: -29.0%; NPC1 promoter act: 0.891µM*; FLuc modulator: 8.49µM*; SMN2 splice enh: 3.98µM*; ELG1 genotoxic: 16.4µM*

How did CCC1CCC(NC(=O)Nc2cccc(OC)c2)CC1 (configuration not stated) do in these assays?
Rab9 prom act: 1.26µM*; Luc counter: -2.0%; NPC1 promoter act: 3.98µM*; FLuc modulator: 4.78µM*; ELG1 genotoxic: inconclusive

What do the screens show for `CC(=O)Nc1nonc1-c1nnc(SCc2ccccc2C)n1C`?
FLuc modulator: -7.6%

Results for Cc1ccc(C(=O)O/N=C/c2ccc3c(c2)OCO3)cc1 ?
Rab9 prom act: 9.5%; Luc counter: -3.5%; NPC1 promoter act: 0.4%; FLuc modulator: 1.2µM*; SMN2 splice enh: 1.8%; ELG1 genotoxic: -0.1%

How did Cc1ccc(NC(=O)Nc2cccc([N+](=O)[O-])c2)cc1F do in these assays?
Rab9 prom act: 16.9%; NPC1 promoter act: inconclusive; FLuc modulator: 10.7µM*; ELG1 genotoxic: 2.4%

What do the screens show for `Oc1ccc(COCc2ccccc2)c2cccnc12`?
Rab9 prom act: -3.5%; Luc counter: -6.4%; NPC1 promoter act: 3.7%; FLuc modulator: 19µM*; SMN2 splice enh: -66.4%; ELG1 genotoxic: 8.2µM*

How did CCOC(=O)N1CCN(C(=O)CCCOc2ccccc2)CC1 do in these assays?
Rab9 prom act: 1.78µM*; Luc counter: 2.5%; NPC1 promoter act: 2.82µM*; FLuc modulator: -11.4%[2.3 µM]; SMN2 splice enh: 12.6µM*; ELG1 genotoxic: inconclusive

How did Cc1ccnc(NC(=O)C2CC(=O)N(c3ccc4c(c3)OCCO4)C2)c1 (configuration not stated) do in these assays?
Rab9 prom act: 19.8%; NPC1 promoter act: 8.5%; FLuc modulator: 4.78µM*; ELG1 genotoxic: 0.517µM*

How did CCCC(=O)Nc1nnc(-c2ccc3c(c2)OCCO3)o1 do in these assays?
Rab9 prom act: 1.5%; Luc counter: 6.9%; NPC1 promoter act: 16.0%; FLuc modulator: 15.1µM*; SMN2 splice enh: inconclusive; ELG1 genotoxic: -4.8%

How did COc1ccccc1/C=C/C(=O)Nc1ccc(S(=O)(=O)Nc2cc(C)on2)cc1 do in these assays?
Rab9 prom act: 3.1%; NPC1 promoter act: -0.8%; FLuc modulator: 23.9µM*; ELG1 genotoxic: 14.4%

What do the screens show for `O=C(Nc1cccc(O)c1)c1cc(-c2ccccc2F)no1`?
FLuc modulator: 1.5%

What do the screens show for `COc1ccccc1NC(=O)COc1ccc(Br)cc1CO`?
Rab9 prom act: 12.9%; Luc counter: 2.2%; NPC1 promoter act: 5.7%; FLuc modulator: -10.2%; SMN2 splice enh: -21.2%; ELG1 genotoxic: -0.3%

What do the screens show for `CC(C)[C@@]1(c2ccc(Cl)cc2)ON(c2ccccc2C(F)(F)F)C1=O`?
Rab9 prom act: -3.2%; NPC1 promoter act: -4.7%; FLuc modulator: 4.7%; ELG1 genotoxic: -4.0%

What do the screens show for `Cc1cc(C(=O)O)ccc1-c1ccc(CO)o1`?
Rab9 prom act: 9.7%; Luc counter: 3.2%; NPC1 promoter act: 3.1%; FLuc modulator: 26.9µM*; SMN2 splice enh: 1.0%; ELG1 genotoxic: 15.4%

How did Cc1nn(-c2ccc(N3CCCC3)nn2)c(C)c1CCC(=O)Nc1ccccc1 do in these assays?
FLuc modulator: -5.6%

Results for COc1ccc(CC(=O)Nc2c(C(=O)Nc3ccc(F)cc3)oc3ccccc23)cc1OC ?
FLuc modulator: -6.1%; SMN2 splice enh: 10.8%

Results for Cc1cccc(N2CCN(S(=O)(=O)c3ccc4c(c3)C(C(C)C)C(=O)N4)CC2)c1C (configuration not stated) ?
FLuc modulator: -8.1%

What do the screens show for `O=C(N/N=C\c1cccnc1)c1ccccc1O`?
Rab9 prom act: inconclusive; NPC1 promoter act: 27.7%; FLuc modulator: 7.57µM*; ELG1 genotoxic: inconclusive

What do the screens show for `CCOC(=O)CNC(=O)N1[C@H](c2cccs2)[C@@H](C)C(=O)[C@@H](C)[C@@H]1c1cccs1`?
FLuc modulator: -5.7%

How did COc1ccc(Nc2nc(N)c3cc(OC)c(OC)cc3n2)cc1 do in these assays?
FLuc modulator: 15.1µM*; SMN2 splice enh: 11.3%

What do the screens show for `CCOC(=O)/C(=N/Nc1ccc(C)cc1)S(=O)(=O)c1ccc(Cl)cc1`?
Rab9 prom act: inconclusive; Luc counter: -3.3%; NPC1 promoter act: inconclusive; FLuc modulator: 16.9µM*; SMN2 splice enh: 3.2%; ELG1 genotoxic: inconclusive

Results for COc1cccc(C(=O)n2nc(-c3cccnc3)nc2NCc2ccc(F)cc2)c1 ?
FLuc modulator: 1.8%; SMN2 splice enh: 8.3%

Results for O=C(Nc1ccc(NC(=O)c2ccco2)cc1)c1ccc2c(c1)OCO2 ?
Rab9 prom act: 7.1%; Luc counter: inconclusive; NPC1 promoter act: 3.6%; FLuc modulator: 0.1%; SMN2 splice enh: 11.6%; ELG1 genotoxic: inconclusive

Results for CCN(CC)CCOC(=O)[C@@H](Cc1cccc2ccccc12)C[C@@H]1CCCO1 ?
Luc counter: 2.8%[17.1 µM]; SMN2 splice enh: -7.5%[20.6 µM]

How did CCc1ccc(-c2nc3c(c(SCc4ccc(F)cc4)n2)Cc2c(CO)cnc(C)c2O3)cc1 do in these assays?
FLuc modulator: 2.9%

What do the screens show for `CS(=O)(=O)Nc1ccccc1C(=O)NC1CC2CCC1C2` (configuration not stated)?
Rab9 prom act: -5.0%; Luc counter: -0.5%; NPC1 promoter act: -1.5%; FLuc modulator: -0.1%; SMN2 splice enh: 11.8%; ELG1 genotoxic: -1.3%

How did O=[N+]([O-])c1ccc(NCc2ccccc2)nc1 do in these assays?
Rab9 prom act: 24.2%; Luc counter: 1.4%; NPC1 promoter act: 28.4%; FLuc modulator: 21.3µM*; SMN2 splice enh: inconclusive; ELG1 genotoxic: inconclusive

Results for Cc1ccnc(NC(=O)/C=C/c2ccccc2Cl)c1 ?
Rab9 prom act: 1.12µM*; Luc counter: -27.0%; NPC1 promoter act: 0.708µM*; FLuc modulator: 0.601µM*; SMN2 splice enh: 1.26µM*; ELG1 genotoxic: inconclusive

Results for Nc1ccc2nc(-c3cccc(-c4nc5ccc(N)cc5[nH]4)c3)[nH]c2c1 ?
Rab9 prom act: -11.2%[1.84 µM]; NPC1 promoter act: -3.1%; FLuc modulator: 7.57µM*; ELG1 genotoxic: -4.5%
